Bioassay records as filed in PubChem.
Hits are enriched below; roughly 10% of the tested compounds scored in any of these assays.
NIH3T3 tox = NIH 3T3 cell cytotoxicity | NIH 3T3 viability, CellTiter-Glo ATP luminescence, 48-72 h | AID 1345082 | Potency, µM (top dose mostly 96.7 µM), most hits filed as inhibitors | 94,000 compounds, 4.3% hits; further: nearly all actives have a fitted effect of over 55% in size
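NIH 3T3 cells at 400 cells/well received 23 nL of compound by pintool and were incubated 48 or 72 h at 37 °C. Viability was read as ATP-coupled CellTiter-Glo luminescence.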
HEK cytotox = cytotoxic compounds in HEK 293 cells; Potency, µM (doses to about 115 µM), most hits filed as inhibitors; HEK 293 viability, ATP luminescence (CellTiter-Glo), 48-72 h; AID 1345083; 94,000 compounds, 6.6% hits; further: nearly all actives have a fitted effect of over 60% in size
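Luminescence from cellular ATP, measured with CellTiter-Glo, indicates HEK 293 viability. Cells plated at 250 cells/well are treated with compound for 48 or 72 hr at 37 degree Celsius before reagent addition.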
NPR1 antag = blocks ANP-stimulated signaling of human Npr1 receptor; P16066; AID 1347048; 76,000 compounds, 1.6% hits; HEK293 hNpr1 GloSensor cGMP, ANP-stimulated luminescence; Potency, µM (top dose mostly 46.3 µM), usual class: inhibitors; calls by dose curve; further: nearly all actives have a fitted effect of over 60% in size
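Compound pre-incubated 30 min at room temperature on GloSensor-loaded HEK293 cells stably carrying hNpr1 and the pGS-40F cGMP biosensor. Stimulation uses hNppA at 0.1 nM final; luminescence is taken at baseline and 20 min post-agonist.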
GPT2 inhibitor = inhibitors of human GPT2 alanine aminotransferase; 100,000 compounds, 0.25% hits; Q8TD30; AID 1671188; Potency, µM (series often up to 57.7 µM), usual class: inhibitors; Recombinant GPT2, coupled pyruvate oxidase/HRP Amplex Red fluorescence; further: nearly all actives have a fitted effect of over 60% in size
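GPT2 10ng/uL, a-KG 250uM, L-Ala 2mM, HEPES pH7.5 + 0.0001% Tween; 30 min RT. Then Amplex mix (PO/HRP/ThPP), 30 min RT dark, fluorescence. AOA 50uM used as positive control.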
Luciferase inh = Photinus pyralis luciferase inhibition. 76,000 compounds, 2.5% hits. P08659. purified P. pyralis luciferase, luminescence, biochemical. AID 1347043. Potency, µM (doses to about 115 µM), usual class: inhibitors; further: nearly all actives have a fitted effect of over 65% in size
Target sequence (P08659 whole entry, looked up): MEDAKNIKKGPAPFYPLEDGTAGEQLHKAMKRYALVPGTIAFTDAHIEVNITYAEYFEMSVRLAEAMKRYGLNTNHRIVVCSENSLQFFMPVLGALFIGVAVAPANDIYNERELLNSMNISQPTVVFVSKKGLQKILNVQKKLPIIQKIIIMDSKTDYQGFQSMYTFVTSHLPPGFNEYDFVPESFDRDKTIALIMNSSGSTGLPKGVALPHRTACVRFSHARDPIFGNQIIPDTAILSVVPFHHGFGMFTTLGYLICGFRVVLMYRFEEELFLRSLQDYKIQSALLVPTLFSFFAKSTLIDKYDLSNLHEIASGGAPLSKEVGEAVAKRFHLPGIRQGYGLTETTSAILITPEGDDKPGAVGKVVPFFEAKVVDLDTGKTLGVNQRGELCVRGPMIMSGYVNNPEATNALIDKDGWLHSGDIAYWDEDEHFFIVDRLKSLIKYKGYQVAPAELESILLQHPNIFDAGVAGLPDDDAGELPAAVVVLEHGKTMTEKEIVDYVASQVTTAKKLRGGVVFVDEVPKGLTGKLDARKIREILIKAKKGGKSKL
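Cell-free enzyme assay, 10nM P. pyralis luciferase, luciferin and ATP each at 10uM. Inhibition profiled over a 6-point titration, read as luminescence.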
Large screens that a line does not name were inactive; ! = not active in a repeat. Unless noted, the call rests on the fitted dose curve; in most records, active means well fitted curve in the direction sought with a large enough effect; inconclusive means small, poorly fitted or top-dose-only effect, or another doubt; inactive means no such curve, though single readings can be large; an effect the other way counts as inactive or inconclusive.

CCN1CCN(C(=O)C2CCc3ncc(-c4ccc(F)cc4)n3C2)CC1 (stereo not given)	none
Cn1ncc2c(C(=O)NCc3cccnc3)cc(-c3cccnc3)nc21	NIH3T3 tox inconclusive, HEK cytotox inconclusive (no result: NPR1 antag, Luciferase inh)
COc1ccc(F)cc1-c1cccc(C(=O)NCCNC(=O)C(C)(C)C)c1	NIH3T3 tox inconclusive, HEK cytotox inconclusive (no result: NPR1 antag, Luciferase inh)
COc1ccc(-c2cnc3[nH]cc(CC(=O)Nc4ccc(F)c(Cl)c4)c3c2)cc1	NIH3T3 tox 32µM, HEK cytotox inconclusive, GPT2 inhibitor inconclusive
COc1ccc(C(=O)N2CCCC(Cc3ncc(C)n3Cc3ccccc3)C2)c(OC)c1 (stereo not given)	Luciferase inh 22.4µM
CCc1nc2c(c(-c3ccc(Cl)cc3)n1)CN(Cc1ccc(C)cc1)CC2	NIH3T3 tox 25.1µM, HEK cytotox inconclusive
CC(C)CC(=O)N1CC(n2cc(COCC3CC3)nn2)C1	none (no result: NPR1 antag, Luciferase inh)
COc1ccc(NC(=O)c2cc(C(C)(C)C)nc3c2cnn3C)cc1	NIH3T3 tox inconclusive, HEK cytotox 63.1µM (no result: NPR1 antag, Luciferase inh)
CC1(C(=O)Nc2ccccc2)COCc2cnc(Nc3ccccc3)nc21 (stereo not given)	NIH3T3 tox inconclusive, HEK cytotox 79µM
O=C(NC1CCCc2c1[nH]c1c(Cl)cccc21)c1n[nH]c2c1CCC2 (stereo not given)	NIH3T3 tox 28µM, HEK cytotox inconclusive
COc1ccc(-c2cc(N3CCCC(NC(=O)c4cc5ccccc5[nH]4)C3)n[nH]2)cc1 (stereo not given)	NIH3T3 tox inconclusive, HEK cytotox inconclusive, GPT2 inhibitor inconclusive, Luciferase inh 8.9µM
CC(C)NC(=O)c1nc2cccnc2n(-c2ccc(N(C)C)cc2)c1=O	none (no result: NPR1 antag, Luciferase inh)
O=c1cc(N2CCOCC2)oc2c(-c3cccnc3)nccc12	NIH3T3 tox 79µM
O=C(Nc1ccccc1)N1CCC(C(=O)N2CCC(N3Cc4ccccc4C3=O)CC2)CC1	NIH3T3 tox inconclusive, HEK cytotox inconclusive (no result: NPR1 antag, Luciferase inh)
COc1ccc(C2(C(=O)NCc3ccccc3F)CCOCC2)cc1	none (no result: NPR1 antag, GPT2 inhibitor, Luciferase inh)
COc1cc(CNC2CCCCCCC2)ccc1OCC(O)CN1CCSCC1 (stereo not given)	NIH3T3 tox 79µM, HEK cytotox inconclusive
Cc1nnn2c(C(=O)NCc3ccc(Cl)cc3)cccc12	NIH3T3 tox 35µM, HEK cytotox 79µM
Cn1ccc2c(C(=O)NCCc3cnc[nH]3)nc(-c3ccccc3)cc21	NIH3T3 tox inconclusive, HEK cytotox inconclusive, Luciferase inh inconclusive
Cc1nn(-c2ccccc2)c(Oc2ccccc2F)c1CCC(=O)NCc1ccco1	NIH3T3 tox inconclusive, HEK cytotox 44.7µM, NPR1 antag inconclusive
COc1ccc(C(=O)N2CCc3nc(-c4ccc(Cl)cc4)nc(-c4ccccc4)c3C2)cc1	NIH3T3 tox inconclusive, HEK cytotox 40µM
OC(c1nc(Nc2cccc(F)c2)n[nH]1)C1CC1 (stereo not given)	NIH3T3 tox 112µM, Luciferase inh inconclusive
Cc1cc(-c2cc3c(cn2)CN(Cc2ccc(F)c(F)c2)CCN3)ccn1	NIH3T3 tox inconclusive, HEK cytotox 71µM, Luciferase inh 40µM
Cc1ncsc1C(=O)N1CCC2(CC1)OC(=O)N(Cc1ccccc1F)C2(C)c1ccccc1 (stereo not given)	NIH3T3 tox 10µM
O=C(c1ccccc1)N1CCC(c2nc(C3CCOCC3)no2)C1 (stereo not given)	none
COc1ccc(-c2cc(-c3ccc(F)cc3)cn3cncc23)cc1	NIH3T3 tox inconclusive, HEK cytotox 100µM, Luciferase inh inconclusive
Cc1nn(-c2ccccc2)c2c1C(C(C)C)N(C1CCCN(C(=O)C3CC3)C1)C2=O (stereo not given)	NIH3T3 tox inconclusive, HEK cytotox 28.2µM (no result: NPR1 antag, GPT2 inhibitor, Luciferase inh)
O=C(c1ccccc1Cl)N1CCN(c2nccc(Nc3ccccc3Cl)n2)CC1	NIH3T3 tox inconclusive, HEK cytotox 45µM (no result: NPR1 antag, Luciferase inh)
CN1CCC(OC2CCN(C(=O)CCCc3ccccc3)CC2)CC1	Luciferase inh 28µM
